The panel holds about 83,000 compounds, 20% with a hit somewhere; the sample as a whole holds those more often.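 Plates (96-well) were seeded with cells, treated with compound at one concentration, and incubated for 48 hours before percent growth was determined.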 Unmarked numbers belong to inactive results. Calls of active or inactive are those of the source. The calls were made as follows: active = growth percent below 10; inactive = the rest.
Columns and labels:
Test in all cases: NCI-60 one-dose screen, 48 h (100 = growth as untreated, 0 = no growth, -100 = all killed)
Settings in all cases: 10 µM unless noted
EKVX NSCLC = test system: EKVX NSCLC
SN12C renal = test system: SN12C renal
UO-31 renal = test system: UO-31 renal
TK-10 renal = test system: TK-10 renal
ACHN renal = test system: ACHN renal
A498 renal = test system: A498 renal
CCRF-CEM leukemia = test system: CCRF-CEM leukemia
MOLT-4 leukemia = test system: MOLT-4 leukemia
RPMI-8226 leukemia = test system: RPMI-8226 leukemia
OVCAR-8 ovarian = test system: OVCAR-8 ovarian
OVCAR-5 ovarian = test system: OVCAR-5 ovarian
OVCAR-4 ovarian = test system: OVCAR-4 ovarian
SK-OV-3 ovarian = test system: SK-OV-3 ovarian
IGROV1 ovarian = test system: IGROV1 ovarian
OVCAR-3 ovarian = test system: OVCAR-3 ovarian
HS 578T breast = test system: HS 578T breast
NCI/ADR-RES ovarian = test system: NCI/ADR-RES ovarian
T-47D breast = test system: T-47D breast
SR leukemia = test system: SR leukemia
CAKI-1 renal = test system: CAKI-1 renal

Structure (SMILES)	growth (EKVX NSCLC) [%]	growth (SN12C renal)	growth (UO-31 renal)	growth (TK-10 renal)	growth (ACHN renal)	growth (A498 renal)	growth (CCRF-CEM leukemia)	growth (MOLT-4 leukemia)	growth (RPMI-8226 leukemia)	growth (OVCAR-8 ovarian)	growth (OVCAR-5 ovarian)	growth (OVCAR-4 ovarian) [%]	growth (SK-OV-3 ovarian)	growth (IGROV1 ovarian) [%]	growth (OVCAR-3 ovarian)	growth (HS 578T breast)	growth (NCI/ADR-RES ovarian)	growth (T-47D breast)	growth (SR leukemia)	growth (CAKI-1 renal) [%]
O=C1CN(CO)C(=O)CN1CO	114	99.3%	87.7%	124%	97.6%	94%	92.8%	105%	103%	99.7%	94.6%	111	111%	105	113%	101%	103%	107%	–	–
O=C(NN(C(=O)c1ccccc1)c1cccs1)c1ccccc1	112	97.1%	66.1%	91.7%	104%	–	93.8%	107%	94.4%	120%	105%	106	102%	102	115%	104%	103%	94.9%	100%	–
CCOC(=O)C1=NN(c2ccc(Cl)cc2)C2C3N(c4ccc(Cl)cc4)N=C(C(=O)OCC)N3c3ccccc3N12 (stereo not given)	104	111%	92.6%	119%	121%	131%	–	47.4%	–	101%	101%	92.4	115%	76.7	–	120%	101%	102%	40.4%	–
O=c1ccn(C2OC(CO)C(O)C2F)c(=O)[nH]1 (stereo not given)	102	102%	101%	124%	107%	110%	119%	168%	106%	115%	94%	110	114%	–	109%	140%	98.5%	90%	111%	–
Clc1ccc2c(Nc3ccc4oc(NCCN5CCCC5)nc4c3)ccnc2c1	104	83.7%	66.2%	103%	98.2%	90.6%	70.2%	66.6%	77%	94.3%	101%	85.2	114%	93.7	–	97.1%	101%	91.9%	1.43% (active)	–
O=C(Cc1ccccn1)C(F)(F)C(F)(F)C(F)(F)F	130	95.2%	91.6%	117%	111%	126%	97.5%	97%	100%	–	113%	109	109%	123	112%	102%	104%	102%	97.9%	–
CCCc1nn(C)c2c(=O)[nH]c(-c3cc(S(=O)(=O)N4CCN(C)CC4)ccc3OCC)nc12	95.1	102%	78.7%	113%	92.8%	103%	108%	94.8%	101%	109%	95.6%	111	100%	112	111%	104%	90.2%	98.4%	–	–
CCOC(=O)c1ccccc1OC(=O)NNc1ccccc1	92.8	66.4%	29.3%	72.9%	51.9%	100%	24.6%	17.9%	–	71.3%	83.7%	63.6	93.7%	60.4	–	–	58.1%	57.3%	27.6%	–
COc1ccc(C2=NN(C(=O)c3cc(OC)c(OC)c(OC)c3)C(c3ccc(C#N)cc3)C2)cc1OC (stereo not given)	33.4	53.5%	18.2%	31.9%	44.6%	–	29.9%	49.5%	60.8%	32.8%	58.8%	62.1	19.8%	13.4	-47.8% (active)	-18.3% (active)	2.92% (active)	37.1%	28.4%	–
CC(C)(C)c1ccc(C(O)CCCN2CCC(C(O)(c3ccccc3)c3ccccc3)CC2)cc1 (stereo not given)	28.3	4.51% (active)	-80.9% (active)	-81.7% (active)	-88.2% (active)	50.3%	-23.6% (active)	-13.2% (active)	-38.8% (active)	-38.5% (active)	-20.7% (active)	–	-48.9% (active)	34.7	-83.9% (active)	-45.3% (active)	-46.6% (active)	-69.3% (active)	–	–
Cc1nn(-c2ccc(Cl)cc2)c2nc3c(nc12)C(=O)c1ccccc1-3	49.6	78.8%	110%	94.1%	65.1%	-3.2% (active)	–	–	–	–	90.8%	34.5	32.7%	77.3	62.8%	63.7%	62.9%	73.7%	–	–
O=C1Cc2cc(CCN3CCN(CCOCCO)CC3)c(Cl)cc2N1Cc1ccc(-c2ccccc2-c2nn[nH]n2)cc1	47.4	86.1%	79.5%	111%	84.1%	59.9%	–	–	–	–	96.6%	89.6	93.8%	107	94.5%	85%	90.6%	101%	–	–
CCCCC(C#N)C(N)=O (stereo not given)	132	101%	87.8%	107%	110%	122%	95.8%	90.2%	102%	–	106%	107	98.1%	113	108%	101%	105%	100%	93.8%	–
CCN(CC)CCNc1ccc(Cl)cc1Cl	113	113%	87.3%	103%	113%	103%	104%	95.9%	109%	98.2%	124%	117	92.5%	110	–	108%	103%	98.6%	95.1%	–
CCOC(=O)c1c(C)c(C(=O)OCC)n(C)c1C	75	104%	81.2%	78.4%	95.6%	83.9%	84.9%	87.1%	–	120%	–	101	98%	–	–	92.6%	118%	90.7%	87.8%	–
Cc1c(N(C)CS(=O)(=O)O)c(=O)n(-c2ccccc2)n1C	93.1	93.9%	79.9%	108%	–	109%	96.9%	83%	99.2%	109%	106%	116	104%	103	–	125%	109%	107%	–	98.8
CCN(CC)c1ccc(CN(CC(=O)c2ccc(Cl)c(Cl)c2)Cc2ccccc2)cc1	108	101%	81.9%	117%	–	92.1%	97.8%	98%	101%	100%	104%	105	90%	107	99.2%	103%	105%	85.5%	88.3%	92.3
